Cy5 interf NS3h – Cy5 fluorescence interference, HCV helicase counter-screen | Cy5-dT15 DNA with NS3h; actives lie on both sides; signal over control mean, under 1 quenches | fluorescence interference ratio at 100 µM | 16,000 compounds, 6% hits;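 active = compound fluorescence over control fluorescence at most 0.8, a quencher, or at least a set upper limit, an enhancer; inactive = ratio between 0.8 and the set upper limit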
NS3h inh CB – blocks HCV NS3 helicase binding to DNA; NS3h Cy5-dT15 DNA binding, fluorescence polarization; inhibition, % at 100 µM; 16,000 compounds, 1.6% hits; AID 687043;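 active = inhibition above the average over every tested compound plus 3 SD, cut at about 40% in these data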
Starred values were filed as active, the others as inactive. An excerpt weighted towards active compounds, which were near 7.6% of everything screened.

How did CCCC1=NN(C(=O)Cc2ccccc2)C(O)(C(F)(F)F)C1 (stereo unspecified) do in these assays?
Cy5 interf NS3h: 0.917; NS3h inh CB: 7.1

What do the screens show for `CC(=O)N(/C=C1\Sc2ccccc2C1=O)c1ccc(C)cc1`?
Cy5 interf NS3h: 1.1; NS3h inh CB: 7.8

Results for O=C(O)Cc1ccc(C(F)(F)F)cc1[N+](=O)[O-] ?
Cy5 interf NS3h: 1.02; NS3h inh CB: 5.0

How did Brc1ccc(NCn2nnc3ccccc32)cc1 do in these assays?
Cy5 interf NS3h: 1.19; NS3h inh CB: 9.1

How did Cc1ccc(C2Nc3ccccc3C(=O)N2Cc2ccccc2)cc1 (stereo unspecified) do in these assays?
Cy5 interf NS3h: 0.863; NS3h inh CB: 7.5

Results for CC1CCN(C(=O)COc2ccc(-c3ccccc3)cc2)CC1 ?
Cy5 interf NS3h: 0.674*; NS3h inh CB: 24.9

How did CCOc1ccc(NC(=O)/C(=C/c2ccccc2)c2ccccc2)cc1 do in these assays?
Cy5 interf NS3h: 0.672*; NS3h inh CB: 15.2

What do the screens show for `Cc1ccc(N=Cc2ccc([N+](=O)[O-])s2)c(C)c1`?
Cy5 interf NS3h: 0.8*; NS3h inh CB: 28.8

What do the screens show for `COc1ccc(C(=O)N2CCN(S(C)(=O)=O)CC2)cc1`?
Cy5 interf NS3h: 1.06; NS3h inh CB: -1.8

Results for COc1ccc(N2C(=O)CC(Cc3ccccc3OC)C2=O)cc1 (stereo unspecified) ?
Cy5 interf NS3h: 0.996; NS3h inh CB: 4.1

Results for COc1ccc(N(CC(=O)Nc2ccc(C(=O)N3CCOCC3)cc2)S(=O)(=O)c2ccccc2)cc1 ?
Cy5 interf NS3h: 0.724*; NS3h inh CB: 13.2

What do the screens show for `O=C1NC(=O)C(=Cc2ccc(-c3cc(Cl)c([N+](=O)[O-])cc3Cl)o2)C(=O)N1`?
Cy5 interf NS3h: 0.0399*; NS3h inh CB: -140.8

What do the screens show for `O=C(Nc1ccc2nn(-c3ccccc3)nc2c1)c1ccc(Cl)c([N+](=O)[O-])c1`?
Cy5 interf NS3h: 0.445*; NS3h inh CB: -8.4

How did CCc1ccc(-c2nc3cc(NC(=O)COc4ccccc4[N+](=O)[O-])ccc3o2)cc1 do in these assays?
Cy5 interf NS3h: 1.08; NS3h inh CB: -3.0

Results for O=C1Nc2ccccc2/C1=N/N=C\c1ccccc1[N+](=O)[O-] ?
Cy5 interf NS3h: 0.594*; NS3h inh CB: 32.7

How did O=C(Nc1cccc(Cl)c1)Nc1nnc(COc2ccc(F)cc2)s1 do in these assays?
Cy5 interf NS3h: 1.03; NS3h inh CB: 7.9

Results for CCN(CC)c1ccc(/C=C2/SC(=S)N(CN3CCCCC3)C2=O)cc1 ?
Cy5 interf NS3h: 0.942; NS3h inh CB: 22.8

How did COc1ccc(/C=C2\C(=O)NC(=O)N(c3cc(C)cc(C)c3)C2=O)cc1 do in these assays?
Cy5 interf NS3h: 1.14; NS3h inh CB: 20.9

How did COc1ccc(CCNC(=O)COc2cccc3ccccc23)cc1 do in these assays?
Cy5 interf NS3h: 1.01; NS3h inh CB: 11.9

Results for O=C1NC(=S)S/C1=C/c1ccc(-c2ccc([N+](=O)[O-])cc2Br)o1 ?
Cy5 interf NS3h: 0.987; NS3h inh CB: 32.2

Results for C/C(=N/N=C1\NC(=O)C(CC(=O)Nc2cccc(C)c2C)S1)C(C)(C)C (stereo unspecified) ?
Cy5 interf NS3h: 0.944; NS3h inh CB: 1.2

Results for CN(C)CC(O)CN(c1ccccc1)S(=O)(=O)c1ccc([N+](=O)[O-])cc1 (stereo unspecified) ?
Cy5 interf NS3h: 0.788*; NS3h inh CB: 0.0

What do the screens show for `Cc1ccc(C2CC(C(F)(F)F)n3nc(C(=O)N4CCN(c5ccc(F)cc5)CC4)c(Cl)c3N2)cc1` (stereo unspecified)?
Cy5 interf NS3h: 0.49*; NS3h inh CB: 10.5

Results for COc1ccc(C2NC(c3ccc(OC)cc3)C3CCCC2C3=O)cc1 (stereo unspecified) ?
Cy5 interf NS3h: 1.02; NS3h inh CB: 5.8

Results for C=CCc1ccccc1OCCOc1cccc(/C=c2\sc3nc4ccccc4n3c2=O)c1 ?
Cy5 interf NS3h: 0.969; NS3h inh CB: 0.7

Results for O=C(CSc1nc2ccc([N+](=O)[O-])cc2[nH]1)Nc1ccc2c(c1)OCO2 ?
Cy5 interf NS3h: 0.605*; NS3h inh CB: 12.4

What do the screens show for `Cc1ccc(S(=O)(=O)N(CC(O)CN(CC(C)C)CC(C)C)c2cccc(C)c2)cc1` (stereo unspecified)?
Cy5 interf NS3h: 0.772*; NS3h inh CB: 11.5

How did COc1ccc(C2NC(=S)NC(C)=C2C(=O)Nc2cccc(Cl)c2)cc1OC (stereo unspecified) do in these assays?
Cy5 interf NS3h: 0.954; NS3h inh CB: 4.5

What do the screens show for `CCOc1ccc(N2C(=O)NC(=O)/C(=C\c3ccc(OCc4cccc(C(=O)O)c4)cc3)C2=O)cc1`?
Cy5 interf NS3h: 1.12; NS3h inh CB: 28.3

How did N#Cc1ccc2c(c1)nc1c3cccc4cccc(c(=O)n21)c43 do in these assays?
Cy5 interf NS3h: 0.65*; NS3h inh CB: -4.3

What do the screens show for `O=C(NCC1CCCO1)c1cc2nc(-c3ccccc3)cc(-c3ccccc3)n2n1` (stereo unspecified)?
Cy5 interf NS3h: 0.62*; NS3h inh CB: 16.1

Results for COC(=O)c1cc(C(=O)Nc2ccccc2C(N)=O)cc([N+](=O)[O-])c1 ?
Cy5 interf NS3h: 0.959; NS3h inh CB: 5.7

How did CC1=NN(C(=O)c2cccnc2)C(C)(O)C1(C)C (stereo unspecified) do in these assays?
Cy5 interf NS3h: 0.647*; NS3h inh CB: -2.5

How did CC1=NN(c2ccc(C(=O)O)cc2)C(=O)/C1=C\c1ccc(-c2cccc(C(=O)O)c2)o1 do in these assays?
Cy5 interf NS3h: 1.03; NS3h inh CB: 31.4

Results for Cc1ccccc1NC(=O)CN(c1cccc(Br)c1)S(=O)(=O)c1ccccc1 ?
Cy5 interf NS3h: 0.911; NS3h inh CB: 32.7

How did CS(=O)(=O)N1CCN(Cc2ccncc2)CC1 do in these assays?
Cy5 interf NS3h: 0.681*; NS3h inh CB: -11.8

What do the screens show for `COc1ccc2nc(SCC(=O)Nc3ccccc3F)[nH]c2c1`?
Cy5 interf NS3h: 0.957; NS3h inh CB: 5.5

What do the screens show for `Cc1ccc(-c2ccc(C=C3C(=O)NC(=O)NC3=O)o2)c([N+](=O)[O-])c1`?
Cy5 interf NS3h: 0.721*; NS3h inh CB: 41.3*

How did Cc1ccc(N2C(=O)CC(N3CCOCC3)C2=O)cc1 (stereo unspecified) do in these assays?
Cy5 interf NS3h: 1.05; NS3h inh CB: 1.0

Results for Cc1ccc(C(=O)COc2cc(OCC(=O)c3ccc(C)cc3)c3c(C)cc(=O)oc3c2)cc1 ?
Cy5 interf NS3h: 0.659*; NS3h inh CB: 2.2

What do the screens show for `Cc1ccc(N2C(=O)/C(=C/c3ccccc3C)C(=O)NC2=S)cc1`?
Cy5 interf NS3h: 0.995; NS3h inh CB: 2.6

What do the screens show for `Cc1cc(C)cc(N2C(=O)NC(=O)/C(=C\c3ccccc3C)C2=O)c1`?
Cy5 interf NS3h: 1.07; NS3h inh CB: -10.7

What do the screens show for `C=CCN1C(=O)/C(=C\c2ccc(Br)c([N+](=O)[O-])c2)SC1=S`?
Cy5 interf NS3h: 0.646*; NS3h inh CB: 18.0

Results for Cc1ccc(-c2cc(C(F)(F)F)n3ncc(C(=O)N4CCN(c5ccc(F)cc5)CC4)c3n2)cc1 ?
Cy5 interf NS3h: 0.613*; NS3h inh CB: 9.6

How did Cc1ccc(C(C)C)c(OCCNC(=O)CCc2ccccc2)c1 do in these assays?
Cy5 interf NS3h: 1.1; NS3h inh CB: 14.5

What do the screens show for `CCCC(=O)Nc1nnc(COc2ccc(C)c(C)c2)s1`?
Cy5 interf NS3h: 1.05; NS3h inh CB: 5.0

Results for Cc1ccc(S(=O)(=O)NCCOc2ccccc2)cc1[N+](=O)[O-] ?
Cy5 interf NS3h: 0.933; NS3h inh CB: 13.0

What do the screens show for `Cc1cccc(N2C(=O)NC(=O)/C(=C/c3cc(Cl)c(O)c(Cl)c3)C2=O)c1`?
Cy5 interf NS3h: 1.04; NS3h inh CB: 15.6

Results for Cc1ccc(/C=C2/SC(=O)N(c3ccccc3)C2=O)cc1 ?
Cy5 interf NS3h: 0.971; NS3h inh CB: 17.9

How did COc1cc(C2C3=C(CC(C)(C)CC3=O)OC3=C2C(=O)CC(C)(C)C3)cc(I)c1O do in these assays?
Cy5 interf NS3h: 1.12; NS3h inh CB: 7.3

Results for COc1ccccc1NC(=O)CSc1nsc(SCC(=O)Nc2ccccc2OC)n1 ?
Cy5 interf NS3h: 0.904; NS3h inh CB: 1.3

How did O=C(Nc1ccccc1)Nc1nnc(SCc2ccccc2F)s1 do in these assays?
Cy5 interf NS3h: 1.22*; NS3h inh CB: -4.1

High-throughput results from PubChem BioAssay.
